Test results taken from PubChem BioAssay AID1865 (National Center for Advancing Translational Sciences (NCATS), 2009).
The campaign covered roughly 280,000 compounds. About 540 (0.19%) were called active. Not shown: some 2% with an inconclusive outcome. The call rests on the fitted dose curve; in most records, active means well fitted activation curve with a large enough effect; inconclusive means small, poorly fitted or top-dose-only effect; inactive means flat fitted curve, though single readings scatter. For the sample, actives were picked, then their nearest neighbours and some compounds at random.

Assay: Quantitative High-Throughput Screen for Regulators of Epigenetic Control; further: nearly all actives have a fitted effect of over 60% in size; on GFP activation: % of control where 0% means no effect
Settings: murine LDR cells, GFP reporter derepression, 30 h; series mostly up to 53.9 µM; GFP activation: at the top concentration
Procedure, shortened: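 Derepression of a silenced CMV-GFP reporter in murine LDR cells is scored by enumerating GFP-positive cells with a laser-scanning microplate cytometer after 30 hours of treatment at 37 C.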
Potency means the concentration at half of the fitted maximal effect.

GFP activation, inactive:
Cc1ccc(-c2cnc(NCc3ccc(C(C)C)cc3)n2C)cc1 -0.242%
Cc1cs/c(=N\N=C\c2ccc(O)cc2)n1Cc1ccco1 -1.92%
CCc1ccc(NC(=O)c2nn(-c3ccc(C)cc3)c(=O)n(C)c2=O)cc1 8.47%
CC(=O)c1ccc(NC(=O)CCc2nc(-c3ccc(C)cc3)no2)cc1 -1.54%
CSc1ccccc1-c1nnc(NC(=O)c2ccc3c(c2)OCCO3)o1 -1.64%
Cc1ccc(C)c(N2CCN(C(=O)Cn3nc(C)c4sc5ccccc5c4c3=O)CC2)c1 -2.4%
CCOC(=O)c1c(C)[nH]c(CCC(=O)NCCCN2CCN(c3cc(C)ccc3C)CC2)c1C -0.109%
CCOC(=O)c1ccc(NC(=O)C2CCN(S(=O)(=O)c3ccc4c(c3)CCCC(=O)N4)CC2)cc1 -1.27%
COc1cc(OC)c(OC)cc1/C=C/c1nc2cc3ccccc3cc2c(=O)n1-c1ccc(F)c(Cl)c1 0.436%
Fc1ccc(Nc2nc(SCc3ccccc3Cl)nc3ccccc23)cc1 0%
O=C(Nc1ccncc1)c1cc(-c2ccccn2)nc2ccc(Br)cc12 1.14%
COc1ccc(CNc2nc(-c3ccc(Cl)cc3)nn2S(=O)(=O)c2ccc(C)cc2)cc1 2.76%
Cc1cccc(CCNC(=O)c2ccc3c(c2)nc2n3CCC(C)C2)c1 (stereo unspecified) 12.7%
CCc1ccc(C2CC(=O)c3c([nH]c(C(=O)OCc4ccc(C)cc4)c3C)C2)cc1 (stereo unspecified) 0.291%
CC(=O)Nc1cccc(Oc2cc(C#N)c(C#N)cc2N2CCOCC2)c1 -1.01%
CCOC(=O)c1cccc(NC(=O)Cn2cnc3nc4c(cc3c2=O)CCCC4)c1 -1.69%
COc1cc2c(cc1OC)C(COc1ccc(F)cc1)N(C(=O)c1ccccc1F)CC2 (stereo unspecified) 1.18%
CC(C)c1ccc(S(=O)(=O)Nc2ccc(O)c(Sc3nc4ccccc4s3)c2)cc1 -3.44%
OCc1cnc(SCc2ccc(F)cc2)n1Cc1ccc(F)cc1 0.584%
Cc1oc(-c2ccccc2F)nc1CN1CCC(C(=O)NCCc2ccc(Cl)cc2)CC1 -1.11%
COCCCNC(=O)c1ccc(NC(=O)c2nsc3ccccc23)cc1 2.2%
O=C(NCc1ccccc1Cl)c1cccn1-c1nnc(N2CCCCC2)s1 0.374%
Cc1noc2ncnc(NCc3ccccc3Cl)c12 0%
Cc1nn(C)cc1N1C(=O)c2cccc3c(N)ccc(c23)C1=O 2.11%
CCN1CCN(c2ncnc3c2cnn3-c2ccc(C)c(C)c2)CC1 0%
Cc1ccc(NC(=O)c2cc(S(=O)(=O)NCCC3=CCCCC3)ccc2F)cc1C -1.18%
Cc1ccc2nc(-c3ccncc3)cc(C(=O)Nc3ccc4c(c3)OCCO4)c2c1 2.23%
CC(C)(C)c1ccc(C(=O)NCC(c2ccc(Cl)cc2)N2CCOCC2)cc1 (stereo unspecified) 1.61%
CC(C)(C)c1ccc(S(=O)(=O)N2CCN(C(=O)c3cc(-c4ccc(Br)cc4)n[nH]3)CC2)cc1 0%
Cc1ccc(S(=O)(=O)N(CC(=O)Nc2ccc(Cl)cc2Cl)c2ccccc2C)cc1 1.91%
Cc1cccc(C(CC(=O)NCC2(c3ccccc3)CCCC2)c2ccccc2)c1O (stereo unspecified) -0.962%
O=S(=O)(NCC(c1ccccc1)N1CCc2ccccc21)c1ccccc1 (stereo unspecified) -4.06%
O=C(NC1CCN(Cc2ccccc2)CC1)c1ccc(Cn2c(=O)c3ccccc3n(Cc3cccc(F)c3)c2=O)cc1 -0.885%
CCOc1ccccc1C(=O)Nc1ccc(S(=O)(=O)N2CCCCC2c2cccnc2)cc1 (stereo unspecified) 2.78%
COc1ccc(-c2cccc(NS(=O)(=O)c3cc(C)c(OC)c(C)c3C)c2)nn1 1.69%
Cc1cccc(NC(=O)CSc2nnc(CNC(=O)c3cccc(C)c3)n2-c2ccccc2)c1 0%
Cc1cc(C)cc(NS(=O)(=O)c2ccc(-c3cc(C)no3)s2)c1 -0.833%
CN(C)c1ccnc2sc(C(=O)c3ccccc3)c(N)c12 -2.99%
COc1cc(NC(=O)Cn2c(=O)n(Cc3ccco3)c(=O)c3oc4ccccc4c32)cc(OC)c1 4.43%
Cc1ccc(CCNC(=O)Cn2c(-c3cccs3)cc3cc(F)ccc32)cc1 -1.88%
CCCCCCc1ccc(O)cc1O 13.1%
COc1cccc(CNC(=O)C(=O)NCC(c2cccs2)S(=O)(=O)c2ccccc2)c1 (stereo unspecified) 4.17%
CC(C)c1ccc(NC(=O)CN(C)S(=O)(=O)c2ccc3c(c2)c(=O)n(C)c(=O)n3C)cc1 -1.11%
CC(C)c1ccc2oc(-c3cc(NC(=O)c4cccs4)ccc3Cl)nc2c1 -1.08%
Cc1ccc(NC(=O)Cn2c(=O)n(-c3ccccc3)c(=O)c3c4c(sc32)CCCC4)cc1 -1.77%
O=C(/C=C/c1ccccc1)Nc1cc(-c2nc3cc(Cl)ccc3o2)ccc1Cl 1.08%
CCCCn1c(=O)c2oc3ccccc3c2n(CC(=O)Nc2ccccc2OC)c1=O 2.82%
CCOC(=O)c1ccc(NC(=O)CC2C(=O)N(c3ccccc3)C(=O)N2Cc2cccs2)cc1 (stereo unspecified) -0.348%
CCOc1cc(C(=O)NCCc2csc3nc(-c4ccc(C)cc4)nn23)cc(OCC)c1OCC -1.23%
COc1ccc(Br)cc1/C=N/n1c(C)nnc1C 4.97%
CCN1C(=O)c2cccc3c(N)ccc1c23 0.901%
CN1CCN(c2oc(-c3ccc(COc4ccc(Cl)cc4)o3)nc2C#N)CC1 0%
Cc1ccc(Cl)cc1N1CCN(C(=O)c2cnc3c(-c4ccc(F)cc4)c(C)nn3c2C)CC1 0.833%
CCCC(=O)Nc1nnc(-c2ccccc2)o1 1.08%
CC1Cc2cc(S(=O)(=O)CCC(=O)Nc3ccc(F)c(Cl)c3)ccc2N1C(=O)C1CC1 (stereo unspecified) -0.364%
O=C(CN1C2=NCCN2c2ccccc21)c1cccs1 0%
O=c1nc2s/c(=C\c3ccco3)c(=O)n2nc1Cc1ccccc1 -0.952%
Cc1nn(C(C)C(=O)NCCc2ccccc2)c(=O)c2c1sc1ccccc12 (stereo unspecified) 13.4%
COc1ccc(Cn2c(C(=O)O)c(CNCc3cccc(OC)c3)c3ccc(C)cc32)cc1 0%

Potency, active:
Nc1c(C(=O)c2cccs2)sc2nsc(SCCN3CCCCC3)c12 3.55 µM
CNC(=S)NNC(=O)c1oc2nc(-c3ccccc3)cc(-c3ccco3)c2c1N 15.8 µM
Nc1ccc2c3c(cccc13)C(=O)NC2=O 17.8 µM
CCn1c(/C=C/c2ccc([N+](=O)[O-])o2)nc2ccccc2c1=O 3.55 µM
CCOC(=O)C(=Cc1ccccc1OC)C(=O)OCC 22.4 µM
COc1cc(N2CCCC2)c(OC)cc1/C=C(/C#N)c1cccc(Br)c1 3.55 µM
CN(c1ccccc1)c1ccc(/C=c2\s/c(=C(/C#N)C(=O)C(C)(C)C)n(Cc3ccco3)c2=O)cc1 6.31 µM
